HCMV antiviral = human cytomegalovirus inhibition; actives 4.5% (n = 410,000); activity change, negative = inhibition, % at 57.5 µM; HFF cells, HCMV-luciferase reporter, 72 h; hits give low values; AID 1259415; in the data active = activity change below about -60%; inconclusive = no clear call, values can overlap the other calls; inactive = above about -39%
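Screen run at 2 compound doses on HFFs infected with reporter HCMV, MOI 1 PFU/cell. Luciferase activity from cell lysates at 72 h post infection gave inhibition relative to buffer-only and Salinomycin wells.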
LASV entry inh = Lassa virus entry inhibition; Lassa virus pseudotype entry inhibition, cell reporter; Potency, µM (series often up to 37.9 µM), for the others: top-dose activity change, negative = inhibition, hits mostly inhibitors; AID 540256; actives 1.2% (n = 300,000); calls by dose curve; tested in HEK293 cells; also: potency is read from the fitted curve at half-maximal effect; nearly all actives have a fitted effect of over 50% in size
Marburg entry inh = inhibitors of Marburg virus binding or cell entry | Marburg virus pseudotyped entry inhibition, cell reporter | Potency, µM (series often up to 37.8 µM), for inactives: at the highest dose activity change, negative = inhibition, usual class: inhibitors | actives 1.8% (n = 300,000); calls by dose curve; tested in HEK293 cells; also: potency is read from the fitted curve at half-maximal effect
HCV inhibitor = blocks hepatitis C virus; Huh7.5.1 HCVcc-Cre infection, luciferase reporter, 44 h; Potency, µM (titrated, usually from 41.8 µM), for the others: at the top dose activity change, negative = inhibition, hits mostly inhibitors; actives 3.4% (n = 340,000); also: potency is read from the fitted curve at half-maximal effect
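Cells seeded at 1,000/well and cultured 4 h, then compounds added followed by HCVcc-Cre virus (~0.5 moi). After 44 h further culture, luciferase substrate was added, plates held 15 min at room temperature, and luminescence read for 15 sec.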
Pf growth 96h = inhibits malaria parasite growth, 96 h. Potency, µM (doses to about 28.7 µM), inactives show top-dose activity change, negative = inhibition, usual class: inhibitors. P. falciparum luciferase reporter growth, 96 h. AID 504834. actives 6.9% (n = 320,000); also: potency is read from the fitted curve at half-maximal effect
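Plates of compound plus infected erythrocytes (2% hematocrit, 0.05% parasitemia final) incubate 96 hours, 37 C, 5% CO2. Detection reagent added; reduced luminescence from the parasites' luciferase reporter flags inhibition.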
Pf growth 48h = inhibits P. falciparum growth in the first generation, 48 h; P. falciparum luciferase growth in erythrocytes, 48 h; Potency, µM (highest dose often 28.7 µM), inactives show top-dose activity change, negative = inhibition, hits mostly inhibitors; actives 5.9% (n = 310,000); AID 504832; also: potency is read from the fitted curve at half-maximal effect
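Here the parasites carry a stable luciferase gene and grow inside erythrocytes in Albumax-based RPMI medium with compound for one erythrocytic cycle. Activity is scored as loss of luminescent signal.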
* marks the source's active call; other numbers are inactive results; ? = inconclusive; · = no result given; ! = a repeat was not active; [ ] = remark or other dose. A selection: hits, their analogues and other compounds. The true share with any hit is near 14%. Unless noted, calls follow the shape of the dose curve; as a rule, active = well fitted inhibition curve with a large enough effect; inconclusive = small, poorly fitted or top-dose-only effect, or another doubt; inactive = no such curve, though single readings can be large or run the other way. % is scaled to controls: 0 for no effect and ±100 for the full control effect.

SMILES	HCMV antiviral	LASV entry inh	Marburg entry inh	HCV inhibitor	Pf growth 96h	Pf growth 48h
COC(=O)[C@@]1(C#N)CC(=O)N([C@@H](CO)c2ccccc2)[C@H]1c1ccccc1	-6	·	·	·	·	·
COc1ccccc1NS(=O)(=O)c1cc(NC(=O)CNC(=O)c2cc(C)cc(C)c2)ccc1C	?	-14%	?	?	?	?
Cc1cc2oc(C(=O)Nc3ccc(S(=O)(=O)N4CCCCCC4)cc3)cc(=O)c2cc1C	2	27%[46.1 µM]	11%[46.1 µM]	·	·	·
Cc1occc1C(=O)N/N=C/c1ccc(Cl)c([N+](=O)[O-])c1	-63*	-5%	4µM*	?	-7%	7%
CCOC(=O)N1CCc2c(sc(NC(=O)Cc3ccccc3)c2C(=O)c2ccc(OC)cc2)C1	23	·	·	?	?	5.2µM*
CCC1(C)NC(=O)N(CC(=O)Nc2cc(C)on2)C1=O (configuration not stated)	4	·	·	7%	·	·
Cc1cc(C)n(-c2ccc(NC(=O)C3CCCCN3C(=O)c3sccc3C)cc2)n1 (configuration not stated)	17	3%	?	?	15µM*	-11%
CCc1cccc(NC(=O)c2cnc(SC)nc2-c2ccccc2)c1	-17	16%[46.1 µM]	·	·	·	·
Cc1cc(Br)cn2c(Cc3ccsc3)c(-c3ccco3)nc12	57	·	·	·	·	·
OCCCCc1nccc2c1[nH]c1ccccc12	-20	·	·	-19%	27%	-6%
Cn1c(=O)[nH]c(=O)c2c1nc(N1CCN(c3cccc(Cl)c3)CC1)n2CCCc1ccccc1	·	·	4%	2%	-22%	15%
O=C(CN(Cc1ccco1)S(=O)(=O)c1ccccc1)N/N=C/c1cccc(O)c1	1	-10%	10%[46.1 µM]	-6%	-23%	-29%
COc1cccc(NC(=O)Nc2ccc(CC(=O)O)cc2)c1	-17	-7%[46.1 µM]	-4%[46.1 µM]	14%	2.3µM*	21%
CCOCCCNC(=O)c1cn(C)c2ccc(S(=O)(=O)N3CCCC3)cc2c1=O	8	·	·	10%	6.6µM*	-27%
CC(=O)Nc1ccc(-c2csc(NC(=O)Cc3cccc(F)c3)n2)cc1	-3	?	?	7.9µM*	-13%	-22%
CC(C)C[C@H]1CNC(=S)N1CC1CCCN1C[C@H](Cc1ccc(O)cc1)N1C[C@H](Cc2ccccc2)N(CC2CCCCCC2)C1=S (some centres not stated)	-20	·	·	7.9µM*	·	·
CCOC(=O)c1cnc(-n2nc(C)cc2C)nc1NC1CCCCC1	-87*	?	6.3µM*	5.6µM*	-1%	1.7µM*
CCOc1ccc2nc(NC(=O)c3cccc(-c4cc5ccccc5oc4=O)c3)sc2c1	-30	15%	?	?	203%	26%
CCOC(=O)c1c(C)n(C)c2cc(CN(C)C)c(O)c(S(=O)(=O)c3ccccc3)c12	-69*	0%	8%[46.1 µM]	3%	?	23%
O=C(NC(=S)Nc1ccc(NC(=O)c2cccs2)cc1)c1ccco1	-33	8%	8%	?	?	1.7µM*
CCN(CC)Cc1nc2nc(Cl)c(Cl)nc2[nH]1	-16	·	·	·	·	·
CCc1ccc(N2C=C(C(=O)OC)C(c3cccc4ccccc34)C(C#N)=C2N)cc1 (configuration not stated)	-101*	·	·	·	·	·
N/C(=N\OC(=O)c1cccc([N+](=O)[O-])c1)c1ccccn1	-28	-26%	?	?	?	365%
COc1ccccc1NS(=O)(=O)c1cc(NC(=O)c2sccc2C)ccc1N1CCCC1	?	-18%	?	18%	?	?
O=C(c1cc2ccccc2o1)c1cccs1	13	-17%	-17%	-20%	·	136%
SMILES	HCMV antiviral	LASV entry inh	Marburg entry inh	HCV inhibitor	Pf growth 96h	Pf growth 48h
CC(=O)c1ccc(OCC(=O)Nc2ccccc2N2CCCC2)cc1	-83*	-16%[46.1 µM]	-35%[46.1 µM]	-12%	?	-2%
Cc1cc(C(=O)CSc2nc3ccccc3o2)c(C)n1C1CC1	3	?	?	?	86%	74%
Cc1c(C(=O)NCc2ccccc2C(F)(F)F)sc(=O)n1Cc1ccc(S(=O)(=O)N(C)C)cc1	55	·	·	·	·	·
O=C(COc1ccccc1Cl)NCC1(N2CCOCC2)CCCCC1	-100*	12%[46.1 µM]	-24%[46.1 µM]	·	·	·
Cc1nc(Cl)c(C(=O)NCc2ccccc2)c(C)c1[N+](=O)[O-]	?	-12%[46.1 µM]	0%[46.1 µM]	12%	-5%	4%
CC(C)CN(C(=O)CCCSc1nc2ccccc2[nH]1)c1c(N)n(Cc2ccccc2)c(=O)[nH]c1=O	-17	6%	-2%	?	?	?
Cc1ccc(C2(c3noc(CN4C[C@@H](C)O[C@@H](C)C4)n3)CCCC2)cc1	0	-24%[46.1 µM]	?	-13%	12µM*	12µM*
CCCOc1cccc(C(=O)NC(=S)Nc2cccc(NC(=O)c3ccccc3Cl)c2)c1	?	?	-22%	-12%	2.9µM*	2%
C[C@H](CO)NC(=O)[C@H](C)[C@H]1C[C@]1(C)[C@H](NC(=O)OCc1ccccc1)c1ccccc1	4	?	-13%	-11%	1%	3%
CCn1cc(CNC(=O)c2ccc3nc(Cc4ccccc4F)oc3c2)cn1	-3	7%[46.1 µM]	-5%[46.1 µM]	11µM*	6%	29%
CC1(C)CC(N=c2cc(-c3ccccc3)oc3ccc(Cl)cc23)CC(C)(C)N1	-99*	?	?	-27%	?	?
CCOc1ccc(S(=O)(=O)N2CCC(C(=O)N3CCc4ccccc4C3)CC2)cc1	?	?	-23%	-23%	2.9µM*	?
CCNC(=O)C1(C)CCN(C(=O)c2ccccc2F)C1 (configuration not stated)	-98*	·	·	·	·	·
COc1cnc(-c2ccccn2)nc1NC(C)C	-101*	?	11µM*	?	?	15µM*
CCc1ccc2n(-c3ccc(OC)cc3)c([S-])c(C(=O)Nc3cc(C)cc(C)c3)[n+]2c1	15	16%	26%[46.1 µM]	-12%	8.3µM*	13µM*
CC(C)C[C@@H](CN)NC(=O)c1nc[nH]c1C(=O)N[C@@H](C)C(=O)CNC[C@H](C)NC(=O)c1nc[nH]c1C(=O)N[C@@H](Cc1ccccc1)C(=O)O	-10	·	·	6%	·	·
Cc1ccnc(NS(=O)(=O)c2ccc(NC(=O)Cc3ccc(Br)cc3)cc2)n1	55	·	·	1%	30%	-3%
